Screening data from PubChem.
TbPYK inhibitor = inhibitors of Trypanosoma brucei pyruvate kinase; Q57TT1; TbPYK enzyme, Kinase-Glo Plus ATP luminescence, 45 min; Potency, µM (doses to about 76.8 µM), inactives show at the top dose activity, negative = inhibition, actives largely listed as inhibitors; 0.12% of 410,000 active; AID 624173; also: potency is read from the fitted curve at half-maximal effect; nearly all actives have a fitted effect of over 50% in size
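ADP (130 uM final) triggers the TbPYK reaction after compound addition; incubation is 45 min at room temperature. Kinase-Glo Plus is then added and luminescence imaged. Normalized data are fitted to concentration-effect curves.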
LmPK inh = LmPK (Leishmania mexicana) enzyme inhibition; AID 1721; Potency, µM (series often up to 57.5 µM), for inactives: top-dose activity change, negative = inhibition, most hits filed as inhibitors; purified LmPK, Kinase-Glo ATP luminescence, 1 h; Q27686; 0.37% of 290,000 active; also: potency is read from the fitted curve at half-maximal effect
Target sequence (Q27686 whole entry, looked up): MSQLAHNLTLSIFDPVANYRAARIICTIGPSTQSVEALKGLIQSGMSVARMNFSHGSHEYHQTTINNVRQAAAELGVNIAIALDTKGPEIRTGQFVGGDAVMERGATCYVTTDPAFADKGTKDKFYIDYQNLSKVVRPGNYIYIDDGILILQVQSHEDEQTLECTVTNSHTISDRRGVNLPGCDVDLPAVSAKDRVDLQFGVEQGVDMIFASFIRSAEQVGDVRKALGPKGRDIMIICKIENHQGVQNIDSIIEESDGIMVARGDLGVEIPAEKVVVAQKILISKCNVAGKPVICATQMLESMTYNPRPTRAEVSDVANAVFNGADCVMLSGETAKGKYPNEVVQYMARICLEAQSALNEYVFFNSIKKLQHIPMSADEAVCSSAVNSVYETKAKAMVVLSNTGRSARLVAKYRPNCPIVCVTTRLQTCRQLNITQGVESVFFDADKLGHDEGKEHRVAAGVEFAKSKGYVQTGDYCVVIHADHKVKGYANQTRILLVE
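0.1 nM LmPK, 0.5 mM PEP, 0.1 mM ADP; 50 mM imidazole pH 7.2, 7 mM MgCl2, 50 mM KCl; 1 h RT. Kinase-Glo luminescence readout, normalized to no-enzyme (full inhibition) and uninhibited wells.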
Vaccinia mCherry = inhibitors of vaccinia virus infection (mCherry reporter signal); Vaccinia virus mCherry reporter infection, fluorescence; Potency, µM (series often up to 36.5 µM), for the others: at the top dose activity change, negative = inhibition, actives largely listed as inhibitors; 0.63% of 310,000 active; calls by dose curve; tested in A549 cells; also: potency is read from the fitted curve at half-maximal effect; nearly all actives have a fitted effect of over 35% in size
Vaccinia Venus = vaccinia inhibition (Venus reporter); Vaccinia virus Venus reporter expression, fluorescence; Potency, µM (top dose mostly 36.5 µM), without a hit: at the top dose activity change, negative = inhibition, actives largely listed as inhibitors; 0.46% of 330,000 active; AID 720580; calls by dose curve; tested in A549 cells; also: potency is read from the fitted curve at half-maximal effect; nearly all actives have a fitted effect of over 30% in size
HCMV antiviral = inhibitors of human cytomegalovirus. HFF cells, HCMV-luciferase reporter, 72 h; active compounds read low. activity change, negative = inhibition, % at 57.5 µM. 4.5% of 410,000 active. AID 1259415; in the data active = activity change below about -60%; inconclusive = no clear call, values can overlap the other calls; inactive = above about -39%
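HFF cells seeded 16 h at 37C, treated with compounds, infected with luciferase-reporter HCMV at MOI 1 PFU/cell; luciferase read at 72 h post infection, normalized to buffer-only and Salinomycin controls.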
Numbers without * were called inactive; i = inactive; ? = inconclusive; nt = no result shown; + = active, no number; ! = a repeat was not active; [ ] = remark or other dose. This is a sample that favours compounds with a hit; in the whole collection about 5% have one here. Unless noted, calls follow the shape of the dose curve; as a rule, active = well fitted curve in the direction sought with a large enough effect; inconclusive = small, poorly fitted or top-dose-only effect, or another doubt; inactive = no such curve, though single readings can be large; an effect the other way counts as inactive or inconclusive. % is scaled to controls: 0 for no effect and ±100 for the full control effect.

SMILES | TbPYK inhibitor | LmPK inh | Vaccinia mCherry | Vaccinia Venus | HCMV antiviral
Cc1ccc(NC(=O)c2cc(-n3cnnc3)ccc2Cl)cc1 | -1% | 0% | nt | nt | 5
CCc1ccc(N2CCn3c2nc2c3c(=O)n(CCc3ccccc3)c(=O)n2C)cc1 | 7% | nt | -3% | 5% | -25
N/C(=N\OC(=O)c1cccc(Cn2cc(C(F)(F)F)ccc2=O)c1)c1ccccc1 | -9% | 1% | nt | nt | ?
N/C(=N\OC(=O)c1ccc2c(c1)OCO2)c1ccncc1 | -4% | 25µM* | nt | nt | 14
CC(C)c1ccc(CN2CCC(n3nccc3NC(=O)C3CCCC3)CC2)cc1 | -6% | nt | -15% | -29% | -33
Cc1ccc(S(=O)(=O)N2CCOC23CCN(S(=O)(=O)c2cccs2)CC3)cc1 | -3% | nt | i | -19% | -19
COc1ccc(N2CCN(C(=O)c3ccc(CS(=O)(=O)c4ccc(Br)cc4)o3)CC2)cc1 | -6% | 2% | 13%[7.34 µM] | 26%[7.34 µM] | -84*!
Cc1ccc(S(=O)c2snnc2C)cc1 (stereo unspecified) | -3% | -5% | ? | ? | 18
COc1ccccc1-c1c(-c2ccc(O)cc2O)n[nH]c1C(F)(F)F | -6% | 4% | nt | nt | +
CCN(CC)C1=N/C(=C\c2ccc(OC)cc2)C(=O)N1c1ccccc1 | 6% | -1% | ? | 14% | -74*
Brc1cccc(-c2n[nH]c(-c3ccccc3)n2)c1 | 1% | -11% | ? | ? | 121
COC(=O)c1ccc(-n2ccnc2)cc1 | 1% | -8% | i | 5% | -28
O=C(Nc1ccc(Oc2cccnc2)nc1)c1ccc(C(F)(F)F)cc1 | 1% | -4% | -15% | -11% | -72*
O=C(c1ccc(F)cc1F)C1CCN(c2ccc([N+](=O)[O-])cn2)CC1 | -1% | -1% | -1% | -29% | -77*
CN(C)Cc1csc(NC(=O)Nc2cccc(C(F)(F)F)c2)n1 | -2% | nt | -14% | -10% | -26
CN(CC(=O)Nc1cccc(F)c1)C(=O)c1ccc(N2CCCCCC2)c([N+](=O)[O-])c1 | 3% | nt | ? | -12% | ?
Cc1ccc2c(c1)c1c3n2CCN(CCC(=O)O)C3CCC1 (stereo unspecified) | -19% | 1% | -17% | -19% | 20
Cc1ccsc1/C=N/NC(=O)CNC(=O)c1cccc([N+](=O)[O-])c1C | -2% | 5% | -18% | -14% | -20
CCc1ccc(NC(=O)CSc2nc3c([nH]c4ccccc43)c(=O)n2-c2ccc(C)cc2)cc1 | 4% | nt | -10% | -12% | -96*
Cc1ccc(NC(=O)/C=C\C(=O)N(c2ccc(C(C)C)cc2)C(C(=O)NCc2ccco2)c2ccc(Cl)cc2)cc1 (stereo unspecified) | -3% | nt | ? | ? | -76*
O=C(CCNC(=O)c1ccc([N+](=O)[O-])cc1)N/N=C/c1ccc(F)cc1 | 4% | 3% | ? | -8% | ?
O=C(c1ccc2c(=O)n(-c3ccccc3)c(=S)[nH]c2c1)N1CCCCC1 | -11% | -2% | -9% | -20% | -92*
CC(C)(C)c1ccc(C(=O)NC(=S)NCc2cccnc2)cc1 | 9% | -1% | -13% | -24% | -78*
CN1CCN(C(=O)C2CCC(CNS(=O)(=O)c3cccc4cccnc34)CC2)CC1 (stereo unspecified) | 2% | 4% | i | -6% | 20
CN(CC(=O)NCC1CCCCC1)S(=O)(=O)c1ccc(F)cc1 | -5% | 1% | i | -3% | -63*
SMILES | TbPYK inhibitor | LmPK inh | Vaccinia mCherry | Vaccinia Venus | HCMV antiviral
CCOc1ccc(NC2CCN(C(C)=O)CC2)cc1 | 0% | 0% | 47% | -4% | -9
COCCn1c(=O)[nH]c2cc(C(=O)N3CCN(c4cccc(C(F)(F)F)c4)CC3)ccc2c1=O | -4% | 1% | i | -19% | -9
C/C(=N/NC(=O)c1ccccn1)c1ccco1 | ? | 14µM* | -23% | -4% | 12
COC(=O)[C@@]12C[C@@H](CC(=O)N3CCSCC3)C(=O)N(Cc3ccccc3)C1=CCC(C)(C)C2 | nt | nt | i | 0% | ?
Fc1ccc([C@H]2CCNCC2COc2ccc3c(c2)OCO3)cc1 (stereo partly specified) | nt | nt | -21% | -13% | nt
O=S(=O)(N[C@H]1C[C@@H](NS(=O)(=O)OCC(Cl)(Cl)Cl)C2CCCCC21)OCC(Cl)(Cl)Cl (stereo partly specified) | -3% | -3% | ? | 10µM* | -31
Cc1cc(C)n(-c2nc(NCCN(C)C)c3c4c(sc3n2)COC(C)(C)C4)n1 | -2% | -3% | -2% | -24% | ?
O=C(NCc1cccnc1)c1ccc(Cn2cc(C(F)(F)F)ccc2=O)cc1 | -3% | -8% | -3% | -16% | -16
Nc1nc(NC(=O)c2ccccc2)nn1-c1ccccc1 | -8% | -7% | nt | nt | -13
N#Cc1ccccc1S(=O)(=O)N1CCC(Oc2ccc(-n3cnnn3)cc2)CC1 | -15% | nt | -15% | -24% | -27
Cc1nn(-c2ccccc2)c(C)c1NC(=O)COc1ccc(F)cc1Cl | -9% | 4% | ? | -30% | ?
CCCN1CNC(=S)N(c2ccccc2C)C1 | -10% | -4% | -6% | -9% | ?
Cc1cccc(C)c1NC(=O)CN(C)C(=O)c1cccc(S(=O)(=O)N2CCN(c3ccccc3)CC2)c1 | -3% | -3% | -11% | -25% | -8
Cn1c(=O)c2c(SCC(=O)N3CCCc4ccccc43)nc(CC(C)(C)C)nc2n(C)c1=O | -11% | -1% | ? | 11µM* | nt
COCC1=C(C(=O)OC(C)OC(=O)OC(C)C)N2C(=O)C(NC(=O)/C(=N\OC)c3csc(N)n3)C2SC1 (stereo unspecified) | -3% | nt | nt | nt | nt
CCOc1ccc(C(=O)NCCCCNC(=O)c2ccc(OCC)cc2)cc1 | -3% | -2% | -14% | -8% | 47
COC1=C(N)C(=O)c2nc(-c3nc(C(=O)O)c(C)c(-c4ccc(OC)c(OC)c4O)c3N)ccc2C1=O | -30% | -4% | 0.71µM* | 0.63µM* | nt
COc1cc(NC(=O)c2csc(N)n2)cc(C(=O)Nc2cccc(C(F)(F)F)c2)c1 | 1% | -4% | ? | ? | -67*!
CN1/C(=C/C(=O)CSc2ccccc2C(=O)O)C(C)(C)c2ccccc21 | -3% | 2% | nt | nt | 20
N#Cc1nc(Nc2cccc(Cl)c2)c2ncn(C3CCCC3)c2n1 | -5% | nt | nt | nt | -87*
O=C(c1cccc(S(=O)(=O)N2CCCC2)c1)c1cccc(S(=O)(=O)N2CCCC2)c1 | -3% | 4% | nt | 5% | -74*
COc1cccc(F)c1C(C[N+](=O)[O-])c1c(N)n(C)c(=O)n(C)c1=O (stereo unspecified) | -1% | 13% | nt | nt | -100*
COc1cccc(N2CCN(C(=O)c3ccc(CS(=O)c4ccccc4C)o3)CC2)c1 (stereo unspecified) | -8% | -5% | i | -29% | -39
